HT1080-NT tox = kills 2HG-producing HT-1080-NT fibrosarcoma cells. Potency, µM (doses to about 46.1 µM), for the others: top-dose activity, negative = less viability, hits mostly cytotoxic. HT-1080-NT fibrosarcoma viability, CellTiter-Glo ATP luminescence, 48 h. hit rate 1.6% among 360,000;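 also: NT is the 2HG producing partner of a matched IDH1 knockdown line; 0% = DMSO-treated cells and -100% = media-only wells without cells; nearly all actives have a fitted effect of over 55% in size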
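HT-1080-NT fibrosarcoma cells (2HG-overproducing), 750 cells/well in RPMI with 5% FBS, dosed after 2 h and incubated 48 h at 37C. CellTiter-Glo luminescence normalized to DMSO and no-cell wells; concentration-response curves fitted and classed.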
TDP1 cell CPT = DT40-hTDP1 cell growth loss with CPT. chicken DT40 Tdp1-/-;hTDP1 cells + 20 nM CPT, ATP luminescence, 48 h. Potency, µM (doses to about 46.2 µM), for the others: at the top dose activity change, negative = growth inhibition, actives largely listed as inhibitors. hit rate 12% among 420,000. AID 686979; also: nearly all actives have a fitted effect of over 55% in size
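Cell growth measured by CellTiter-Glo luminescence after a minimum 48 h, 37 C compound exposure with 20 nM CPT in Tdp1-knockout DT40 cells stably expressing hTDP1, seeded 400/well; qHTS titration format.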
KB-V1 cytotox = kills drug-selected multidrug resistant KB-V1 cells; KB-V1 MDR cells viability, CellTiter-Glo, 72 h; Potency, µM (highest dose often 46.1 µM), usual class: cytotoxic; hit rate 3.4% among 400,000; AID 1347076; also: nearly all actives have a fitted effect of over 60% in size
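Readout: CellTiter-Glo luminescence, 10 min after addition. Cells: KB-V1 MDR subline, 72 h at 37 degrees C with compound. Analysis: corrected, normalized data fitted to concentration-effect curves.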
DT40 TDP1 no CPT = qHTS for Inhibitors of human tyrosyl-DNA phosphodiesterase 1 (TDP1): qHTS in cells in absence of CPT | hit rate 15% among 420,000 | Potency, µM (doses to about 46.2 µM), inactives show at the top dose activity change, negative = growth inhibition, hits mostly inhibitors | AID 686978, 2013 | DT40 Tdp1-/- hTDP1 cells, no CPT, ATP luminescence, 48 h; also: nearly all actives have a fitted effect of over 55% in size
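A cellular qHTS used chicken DT40 cells lacking endogenous Tdp1 but carrying stably transfected human TDP1. Compounds were applied without camptothecin, and cell growth kinetics were judged by ATP-dependent luminescence after ≥48 hr.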
KB-3-1 tox = KB-3-1 parental cell cytotoxicity. AID 1347075. hit rate 1.4% among 400,000. KB-3-1 viability, CellTiter-Glo ATP luminescence, 72 h. Potency, µM (highest dose often 46.1 µM), usual class: cytotoxic; also: nearly all actives have a fitted effect of over 60% in size
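Parental KB-3-1 viability, qHTS format: 72 h compound exposure, 37 °C; CellTiter-Glo; media-only wells and DMSO plates as controls; concentration-effect fits on corrected data.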
HT1080 IDH1KD tx = toxicity to HT-1080 IDH1 knockdown cells (counter line); HT-1080 IDH1 knockdown viability, ATP luminescence, 48 h; hit rate 2% among 360,000; Potency, µM (doses to about 46.1 µM), without a hit: at the top dose activity, negative = toxicity, most hits filed as cytotoxic; AID 686971;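 also: 0% = DMSO wells and -100% = cell-free medium wells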
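Assay cells: HT-1080 with IDH1 knockdown, 750 per well, RPMI/5% FBS. Exposure: 48 h at 37 °C following 2 h pre-incubation. Read: CellTiter-Glo luminescence; fitted concentration-response, curve class assigned.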
Active calls of the source: *; i = inactive; ? = inconclusive; · = no result given; [ ] = dose if it differs, or a comment. Most compounds without a hit are left out; they make up all but 19% or so of the library. Calls follow the shape of the dose curve; as a rule, active = well fitted curve in the direction sought with a large enough effect; inconclusive = small, poorly fitted or top-dose-only effect, or another doubt; inactive = no such curve, though single readings can be large; an effect the other way counts as inactive or inconclusive. Unless noted, % is scaled to controls: 0 for no effect and ±100 for the full control effect; potency is read from the fitted curve at half-maximal effect.

SMILES | HT1080-NT tox | TDP1 cell CPT | KB-V1 cytotox | DT40 TDP1 no CPT | KB-3-1 tox | HT1080 IDH1KD tx
COc1ccccc1CNc1nc(NCC2CC2)nc2ccsc12 | ? | 10.3µM* | i | 20.6µM* | ? | 14.6µM*
CCOC(=O)c1c(C=O)c(C)n(Cc2ccc(C)cc2)c1C | -22.4% | ? | ? | 23.1µM* | ? | ?
CCOC(=O)C[N+](C)(C)CCOC1CC2CCC1(C)C2(C)C (stereo not given) | -0.5% | 16.4µM* | i | 7.31µM* | i | 0.3%
NS(=O)(=O)c1ccc(CCNC(=O)Cn2c(-c3cccs3)cc3ccccc32)cc1 | · | -29.5% | i | ? | i | ·
O=C(c1cccs1)N(Cc1ccco1)c1nc(-c2ccc(F)cc2)cs1 | 0.2% | 1.0% | i | -29.6% | i | -23.4%
Cc1cc(OC(=O)c2ccc(Cl)cc2Cl)nc(C)n1 | 0.6% | -2.7% | i | -6.1% | i | 1.7%
COC(=O)N/N=C(\CCC(=O)O)c1cccs1 | 1.5% | -7.9% | i | 6.2% | i | 13.7%
CCN(CC)CCNC(=O)CS(=O)Cc1nc(-c2ccc(C)cc2)oc1C (stereo not given) | 1.3% | 0.4% | i | -1.3% | i | 8.9%
CCc1ccc2[nH]c3nc(N/N=C/c4cccc(O)c4)nnc3c2c1 | ? | -2.3% | i | -0.5% | ? | 9.2µM*
CN(C)CC1CCC/C(=C/c2ccc(Cl)cc2)C1=O (stereo not given) | -15.6% | 0.517µM* | ? | 0.581µM* | ? | ?
O=C(CCSc1ccccc1)Nc1nnc(-c2cccs2)o1 | -1.6% | 3.2% | i | -10.4% | i | 1.2%
COCCN(C(=O)c1ccccc1F)c1nc(-c2ccc(OC)cc2)cs1 | -20.4% | -3.1% | i | ? | i | -15.5%
CCC(=O)N1CCN(CCN=CC2=C(O)CC(c3ccc(OC)cc3)CC2=O)CC1 (stereo not given) | 5.5% | -15.9% | i | -3.5% | i | 8.3%
CCC(Nc1ccc(-c2nc(-c3ccccn3)no2)cc1[N+](=O)[O-])c1ccccc1 (stereo not given) | · | ? | i | ? | i | ·
CC(Nc1nc(N2CCNCC2)nc2ccccc12)c1ccccc1 (stereo not given) | ? | 4.11µM* | i | 5.17µM* | i | 14.6µM*
Cc1ccc(N(CC(=O)Nc2ccc(Cl)cc2)S(=O)(=O)c2cccc3nonc23)cc1 | · | ? | ? | ? | i | ·
CC(=O)OC1C(=O)N(Cc2ccccc2)C1c1ccc(C)cc1 (stereo not given) | 2.3% | ? | i | ? | i | 5.2%
O=C(c1ccc(Br)cc1)N(Cc1nc2ccccc2c(=O)[nH]1)C1CCCC1 | ? | ? | ? | 18.4µM* | 16.4µM* | 23.1µM*
NC(=O)c1ccccc1NC(=O)CC12CC3CC(CC(C3)C1)C2 | -14.5% | 20.6µM* | i | ? | i | -9.2%
Cc1ccc(C(=O)NCCSc2c(C)[nH]c3ccccc23)cc1[N+](=O)[O-] | ? | 10.3µM* | ? | 20.6µM* | ? | -20.6%
O=C(Nc1ccon1)c1ccc(OC2CCCC2)cc1 | -0.3% | -28.1% | 18.4µM* | ? | i | -2.2%
COc1cc(NC(=O)c2c(F)c(F)c(OC)c(F)c2F)ccc1NC(=O)c1cccs1 | -1.4% | 20.6µM* | ? | 18.4µM* | i | -5.7%
COCCn1c(=O)c(-c2ccc(OC)cc2)nc2cnc(N3CCOCC3)nc21 | · | 2.4% | · | -3.2% | · | ·
COc1ccc(-c2noc(C3CCCN(S(=O)(=O)c4cccc(Cl)c4C)C3)n2)cc1OC (stereo not given) | 3.6% | ? | 18.4µM* | ? | i | 11.3%
CCn1c(CNc2ccc(Cl)cc2)nnc1SCc1ccc(Cl)cc1 | ? | ? | ? | 18.4µM* | i | ?
SMILES | HT1080-NT tox | TDP1 cell CPT | KB-V1 cytotox | DT40 TDP1 no CPT | KB-3-1 tox | HT1080 IDH1KD tx
CCOC(=O)C1CCCN(C(=O)Cn2nc(C)n3nc(-c4ccccc4)cc3c2=O)C1 (stereo not given) | -1.3% | 14.6µM* | ? | ? | i | -0.7%
CCc1cc2c(=O)c(-c3cnn(-c4ccccc4)c3)c(C)oc2cc1OCC(=O)Nc1cccc(C)c1 | 0.2% | 3.26µM* | ? | 5.17µM* | ? | 18.0%
O=C(C[C@@H]1C/C=C\CCC(=O)OC[C@@H]2CCCN2C1=O)N[C@@H](CO)Cc1ccccc1 | 15.3% | -9.8% | i | 10.6% | ? | 9.3%
NS(=O)(=O)c1ccc(NC(=O)c2nc(S(=O)(=O)Cc3ccccc3F)ncc2Cl)cc1 | · | 10µM* | i | 7.08µM* | i | ·
COc1ccc(/C=C/c2ccc3c(Br)ccc(O)c3n2)cc1 | -0.5% | 10.3µM* | ? | 20.6µM* | ? | -13.0%
CCN1C(=O)[C@H]2[C@@H](c3ccc(C)cc3)N[C@]3(CCCN(CCC(C)C)C3=O)[C@H]2C1=O | 4.9% | -7.1% | ? | -28.2% | i | 2.7%
Cc1ccc(CNC(=O)C(=O)Nc2nccs2)cc1 | -0.2% | 6.4% | i | 0.1% | i | 10.4%
COc1sc(SC)cc1/C=N/NC(=O)c1ccncc1 | -5.5% | -25.3% | i | -26.5% | i | -1.2%
O=c1c(Cl)c(Cl)cnn1Cc1ccc(F)cc1 | ? | -112.4% | i | 13µM* | ? | ?
N=c1n(CCN2CCCCC2)c2ccccc2n1CC(O)c1ccc(Cl)c(Cl)c1 (stereo not given) | 11.2µM* | 3.66µM* | 20.6µM* | 8.2µM* | ? | 12.6µM*

Compound activity as filed in PubChem.
